“And” between values parts separate entries of the source, which are not always exact repeats. Identical values can stand only once. The source made the active and inactive calls.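 Rule for the calls, unless noted: active = compounds whose cell count with miR-34 switched on is under 0.7 times the count with it off; inactive = the rest.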
Legend:
[1] = differential killing of epithelial or mesenchymal cells, primary screen, imaging, PC-3E GFP, TEM4-18 mCherry, co-culture (AID 1345086;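 active = compounds killing one labelled cell type while sparing the other, by normalised counts and ratio limits, not self-fluorescent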;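 for all read-outs here: cells exposed to compound for 72 h before imaging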;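 for red/green cell ratio (normalised): normalised mesenchymal count divided by normalised epithelial count so high means epithelial killing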); conditions: imaging cell counts, at 1 µM; for red/green cell ratio (normalised): actives lie on both sides, counts scaled to control wells, 1 = unselective
[2] = sensitizers of A549 cells to miR-34 induction, primary screen, imaging, A549 dox-inducible miR-34, nuclei and caspase counts (AID 1347080); conditions: A549 miR-34 inducible, Hoechst nuclei count, 48 h
[3] = survival rescue of mitochondrial mutant cells in low glucose, primary screen, MELAS cybrids, Rieske KO mouse fibroblasts, CellTiter-Glo (AID 1508586;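 active = mean z-score across replicates of 1.96 or higher in either the MELAS or the Rieske mutant cell line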;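 note: z relative to plate mean and SD of compound and empty wells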)
[4] = target: NAD(+) hydrolase SARM1 (Homo sapiens) (UniProt Q6SZW1); assay: SARM1 TIR NADase inhibitors, cell lysate, NAD-Glo luminescence (AID 1508614;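 active = compound whose remaining NAD level is above about 45 nM, limit read from the data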;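 note: higher remaining NAD means stronger inhibition of SARM1 NADase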); conditions: SAM-TIR HEK293T lysate NADase, at 1 µM, stronger effect = higher value
Chain of NAD(+) hydrolase SARM1 (Homo sapiens) (Q6SZW1 whole entry, looked up): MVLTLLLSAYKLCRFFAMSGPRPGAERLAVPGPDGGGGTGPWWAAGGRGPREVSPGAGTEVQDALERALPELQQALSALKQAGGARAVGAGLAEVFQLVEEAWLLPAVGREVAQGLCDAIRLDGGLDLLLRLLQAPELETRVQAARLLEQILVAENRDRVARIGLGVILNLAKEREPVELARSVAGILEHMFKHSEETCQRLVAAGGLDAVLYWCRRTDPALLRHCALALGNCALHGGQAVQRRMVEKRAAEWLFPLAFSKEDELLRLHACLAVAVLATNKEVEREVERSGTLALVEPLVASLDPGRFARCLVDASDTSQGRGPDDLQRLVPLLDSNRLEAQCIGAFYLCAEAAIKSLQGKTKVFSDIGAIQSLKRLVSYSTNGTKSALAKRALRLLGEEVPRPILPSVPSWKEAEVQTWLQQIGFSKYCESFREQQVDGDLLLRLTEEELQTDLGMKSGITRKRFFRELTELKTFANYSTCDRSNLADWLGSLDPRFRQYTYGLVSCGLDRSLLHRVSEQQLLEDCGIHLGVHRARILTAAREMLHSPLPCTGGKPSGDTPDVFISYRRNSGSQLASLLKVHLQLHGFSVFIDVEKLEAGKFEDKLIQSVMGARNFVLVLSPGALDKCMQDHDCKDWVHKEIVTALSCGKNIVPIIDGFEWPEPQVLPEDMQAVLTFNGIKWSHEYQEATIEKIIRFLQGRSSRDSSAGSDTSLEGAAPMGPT

[5] = measured here: epithelial PC-3E GFP cell survival
[6] = measured here: mesenchymal TEM4-18 mCherry cell survival
[7] = stronger effect = lower value, cell number ratio, induced over uninduced
[8] = measured here: relative caspase fold change +Dox/-Dox
[9] = measured here: total cells with miR-34 induction, stronger effect = lower value
[10] = measured here: total cells without miR-34 induction

| Structure (SMILES) | red/green cell ratio (normalised) [1] | normalised cell number [1, 5] | normalised cell number [1, 6] | fold change [2, 7] | fold change [2, 8] | cell count [2, 9] | cell count [2, 10] | z-score ([3]; MELAS cybrid survival, CellTiter-Glo 48 h, stronger effect = higher value) | z-score ([3]; Rieske KO mouse fibroblast survival, CellTiter-Glo 72 h) | remaining NAD [4] |
| --- | --- | --- | --- | --- | --- | --- | --- | --- | --- | --- |
| C#C[C@]1(O)CCC2C3CCc4cc(OC5CCCC5)ccc4C3CC[C@@]21C (some centres not stated) | 0.98 (inactive) | 1.02 | 1 | 0.818 (inactive) | 0.977 | 4740 | 5800 | – | – | – |
| CCC(CC)O[C@@H]1C=C(C(=O)OC)C[C@H](N)[C@H]1NC(C)=O | 0.99 (inactive) | 1.01 | 1 | 0.882 (inactive) | 1.08 | 8740 | 9910 | – | – | – |
| COc1c(O)cc2c(c1O)[C@H]1O[C@H](CO)[C@@H](O)[C@H](O)[C@@H]1OC2=O | 0.9 (inactive) | 1.23 | 1.11 | 0.894 (inactive) | 0.886 | 8900 | 9950 | – | – | – |
| CC(=O)Oc1cc2c(s1)CCN([C@H](C(=O)C1CC1)c1ccccc1F)C2 | 1.12 (inactive) | 0.87 | 0.98 | 0.848 (inactive) | 0.716 | 7480 | 8810 | – | – | – |
| CC1/C=C/C=C/C=C/C=C/C=C/C=C/C=C/C(O[C@@H]2O[C@H](C)[C@H](O)[C@@H](O)[C@@H]2N)CC(O)C(C(=O)O)C(O)CC(=O)CC(O)CC(O)CC(O)CC(=O)CCCC(=O)CC(=O)OC1C(C)CC(C)C(O)CC(=O)c1ccc(N)cc1 (some centres not stated) | 0.94 (inactive) | 1.09 | 1.03 | 0.786 (inactive) | 1.31 | 5340 | 6790 | – | – | – |
| CCC(=O)OCC(=O)[C@@]1(OC(=O)CC)[C@H](C)CC2C3C([C@@H](O)C[C@@]21C)[C@@]1(C)C=CC(=O)C=C1C[C@H]3Cl (some centres not stated) | 1.28 (inactive) | 0.98 | 1.25 | 0.884 (inactive) | 0.881 | 5210 | 5890 | – | – | – |
| CCCCCOC(=O)Nc1nc(=O)n(C2O[C@H](C)[C@@H](O)[C@H]2O)cc1F (some centres not stated) | 1.41 (inactive) | 0.48 | 0.68 | 0.954 (inactive) | 0.897 | 8840 | 9270 | – | – | – |
| CC(C)(O)c1ccccc1CC[C@@H](SC1(CC(=O)O)CC1)c1cccc(/C=C/c2ccc3ccc(Cl)cc3n2)c1 | 1.02 (inactive) | 1.13 | 1.16 | 0.955 (inactive) | 0.641 | 9020 | 9450 | – | – | – |
| CC(=O)c1ccc2c(c1)Sc1ccccc1N2CCCN1CCN(CCO)CC1 | 1.02 (inactive) | 1.21 | 1.23 | 0.952 (inactive) | 0.758 | 8860 | 9300 | – | – | – |
| CC(=O)[C@H]1CCC2C3CC=C4C[C@@H](OC(=O)CCC(=O)O)CC[C@]4(C)C3CC[C@@]21C (some centres not stated) | 0.87 (inactive) | 1.07 | 0.93 | 0.903 (inactive) | 0.914 | 8450 | 9360 | – | – | – |
| CC(=O)OC1CC2CCC1(C)C2(C)C (configuration not stated) | 1.03 (inactive) | 0.91 | 0.94 | 0.913 (inactive) | 0.766 | 8690 | 9520 | – | – | – |
| N=C(N)c1ccc(N=NNc2ccc(C(=N)N)cc2)cc1 (tested in a mixture with another compound) | 0.86 (inactive) | 1.06 | 0.91 | 0.828 (inactive) and 0.804 (inactive) | 1.35 and 1.21 | 6360 and 8020 | 7680 and 9970 | 6.02 (active) | 5.36 | 10 nM (inactive) |

From PubChem BioAssay
